The values below come from PubChem BioAssay (Tox21).

Assay [1] in a line: Nuclear factor erythroid 2-related factor 2/antioxidant responsive element (Nrf2/ARE) small molecule agonists: luciferase reporter gene qHTS assay in human keratinocytes (AID 1919969; also: nearly all actives have a fitted effect of over 35% in size; also: potency is read from the fitted curve at half-maximal effect). (In general: Reporter assays use an easily measured gene product as a stand-in for the process of interest.)
The target in assay [2] is Gonadotropin-releasing hormone receptor (Homo sapiens) (UniProt P30968). In words: Human gonadotropin-releasing hormone receptor (GnRHR) small molecule agonists, calcium flux assay in GnRHR-HEK293 cells (AID 1920063). Also: nearly all actives have a fitted effect of over 35% in size. The method in brief:
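Compounds dissolved in DMSO are pin-transferred onto dye-loaded GnRHR-HEK293 cells, which were seeded 18 h before at 37 C/5% CO2. Calcium signal is read as fluorescence intensity at 1 s intervals for 3 min.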

Assay [3] addresses KiSS-1 receptor (Homo sapiens) (UniProt Q969F8). In words: Human kisspeptin (KISS1R) small molecule agonists, calcium flux assay in KISS1R-HEK293 cells (AID 1920064; active = well fitted activation curve with a large enough effect in the repeat runs). The method in brief:
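Cell line: HEK293, stable human KISS1R. Dye loading 1 h at 37 C after 18 h culture. Read: kinetic fluorescence, 480/540 nm, 3 min at 1 s intervals.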
For orientation: Calcium flux is commonly read through the fluorescence of an indicator in the cells.

Assay [4] is described as follows: G protein-coupled receptor (GPCR) small molecule agonists, calcium flux assay: HEK293 wild type cell line counter screen (AID 1920065). An outline of the steps: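 Tox21 10K compounds, 15 concentrations each in triplicate, pin-transferred in DMSO onto dye-loaded cells; kinetic read at 480/540 nm for 3 min, 1 s intervals.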
Assay [5] in a line: p53 small molecule agonists, cell-based qHTS assay with human liver microsomes (AID 1963577).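 Also: p53 response element beta-lactamase reporter cells with liver microsomes plus NADPH.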 The method in brief: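 Reporter activation was measured by LiveBLAzer fluorescence intensity in p53RE-bla cells, which had been exposed to compounds for 16 h at 37 C alongside 0.5 mg/mL human liver microsomes and 0.5 mg/mL NADPH (final concentrations).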
Assay [6] is described as follows: p53 small molecule agonists, cell-based qHTS assay with rat liver microsomes (AID 1963578). An outline of the steps: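 Compound in DMSO added to p53RE-bla cells 5 h post-plating; rat microsomes/NADPH 0.5 mg/mL final; 16 h, 37 C; LiveBLAzer 2 h RT.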
(Quantitative high-throughput screening tests each substance at several concentrations.)

The nature of assay [7]: p53 small molecule agonists, cell-based qHTS assay with human liver microsomes: qHTS cell viability counter screen (AID 1963579). Also: nearly all actives have a fitted effect of over 45% in size. Also: potency is read from the fitted curve at half-maximal effect. The method in brief: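 HLM-supplemented (0.5 mg/mL final) and NADPH-supplemented (0.5 mg/mL final) p53RE-bla cultures, 4,000 cells per well, were dosed with compounds in DMSO for 16 h at 37 C; luminescent ATP detection (CellTiter-Glo, 30 min, room temperature) quantified surviving cells.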

A short description of assay [8]: p53 small molecule agonists, cell-based qHTS assay with rat liver microsomes: qHTS cell viability counter screen (AID 1963580). Also: nearly all actives have a fitted effect of over 45% in size. Also: potency is read from the fitted curve at half-maximal effect. An outline of the steps:
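Counter screen for cytotoxicity under metabolic activation: rat liver microsomes and NADPH, 0.5 mg/mL final each, added with compounds to p53RE-bla HCT-116 cells; 16 h at 37 C, then ATP luminescence read.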

The nature of assay [9]: p53 small molecule agonists, cell-based qHTS assay: qHTS cell viability counter screen (AID 1963581). Also: nearly all actives have a fitted effect of over 45% in size. Also: potency is read from the fitted curve at half-maximal effect. An outline of the steps: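 ATP content measured by luminescence in HCT-116 p53RE-bla cells treated 16 h at 37 C, same wells as the reporter screen.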
A short description of assay [10]: p53 small molecule agonists, cell-based qHTS assay (AID 1963582; active = well fitted activation curve with a large enough effect in the signal ratio in the repeat runs, not every such curve was filed as active; the % refers to the signal ratio). An outline of the steps:
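16 h compound exposure (37 C) of p53 response element–bla cells, preceded by 5 h recovery at 37 C/5% CO2; read-out via LiveBLAzer B/G FRET substrate, 2 h RT, fluorescence intensity.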

For assay [11], the target named is 5-hydroxytryptamine receptor 2A (Homo sapiens) (UniProt P28223). Put plainly: 5-hydroxytryptamine receptor 2A (HTR2A) small molecule antagonists, cell-based qHTS assay (AID 1963586). Also: nearly all actives have a fitted effect of over 45% in size. The method in brief:
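CHO cells stably expressing human HTR2A were plated for 18 h at 37 C, then loaded with calcium dye for 1 h. Compounds were preincubated 5 min at room temperature before DOI (4 nM solution) was added. Kinetic fluorescence was read for 3 min.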

For assay [12] the target is unchanged. In words: 5-hydroxytryptamine receptor 2A (HTR2A) small molecule agonists, cell-based qHTS assay (AID 1963587). Also: nearly all actives have a fitted effect of over 30% in size. The method in brief:
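HTR2A-CHO cells, plated 18 h at 37 C/5% CO2, dye-loaded 1 h at 37 C; compounds in DMSO added by pin tool (agonist mode). Intracellular calcium flux read as kinetic fluorescence on FDSS over 2 min at 1 s intervals.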

Assay [13] has as its target Muscarinic acetylcholine receptor M1 (Homo sapiens) (UniProt P11229). In words: Cholinergic receptor muscarinic 1 (CHRM1) small molecule antagonists, cell-based qHTS assay (AID 1963588). Also: nearly all actives have a fitted effect of over 40% in size. An outline of the steps: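 Compounds were tested at 15 concentrations in three independent runs. Dye-loaded CHRM1-CHO cells were exposed 5 min at room temperature before stimulation by acetylcholine added at 50nM. Intracellular calcium was read kinetically on FDSS for 3 min.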

Assay [14] shares this target. In words: Cholinergic receptor muscarinic 1 (CHRM1) small molecule agonists, cell-based qHTS assay (AID 1963589). Also: nearly all actives have a fitted effect of over 35% in size. The method in brief: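 Homogeneous fluorescence calcium flux, agonist mode. Human M1-expressing CHO cells; compound dosed at 15 concentrations, three independent runs; signal sampled every 1 sec.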
Assay [15] is described as follows: cAMP Responsive Elements (CRE) small molecule antagonists, cell-based qHTS assay (AID 1963591; active = well fitted inhibition curve with a large enough effect in the signal ratio in the repeat runs, not every such curve was filed as active; the % refers to the signal ratio). An outline of the steps: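 First, CRE-bla HEK293T cells settled 18 h at 37 C. Next, compound and 0.25 uM final NKH477 were applied for 3 h. Last, LiveBLAzer B/G substrate was loaded for 2 h at room temperature.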
Assay [16] has as its target Beta-2 adrenergic receptor (Homo sapiens) (UniProt P07550). In words: Adrenergic beta2 receptor (ADRB2) small molecule antagonists, cell-based qHTS assay (AID 1963592). Also: series mostly up to about 92 µM; nearly all actives have a fitted effect of over 50% in size. An outline of the steps: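 Assay format: CHO-ADRB2 cells, 18-20hr seeding at 37C/5% CO2, then compound plus 1nM isoproterenol agonist mix for 0.5hr RT. Homogeneous time-resolved fluorescence cAMP detection after 1hr, expressed as 665/615 nm ratio.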

Assay [17] deals with D(2) dopamine receptor (Homo sapiens) (UniProt P14416). Put plainly: Dopamine D2 receptor (DRD2) small molecule agonists, cell-based qHTS assay (AID 1963594). Also: nearly all actives have a fitted effect of over 35% in size. An outline of the steps: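 HEK293 cells stably expressing DRD2 were cultured 24 h at 37 C, then given Ro20-1724 (0.1 mM final) and compounds for 10 min at room temperature. NKH477 (200nM) was then added for 30 min. cAMP was read by HTRF.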
D(2) dopamine receptor (Homo sapiens), sequence (P14416 whole entry, looked up): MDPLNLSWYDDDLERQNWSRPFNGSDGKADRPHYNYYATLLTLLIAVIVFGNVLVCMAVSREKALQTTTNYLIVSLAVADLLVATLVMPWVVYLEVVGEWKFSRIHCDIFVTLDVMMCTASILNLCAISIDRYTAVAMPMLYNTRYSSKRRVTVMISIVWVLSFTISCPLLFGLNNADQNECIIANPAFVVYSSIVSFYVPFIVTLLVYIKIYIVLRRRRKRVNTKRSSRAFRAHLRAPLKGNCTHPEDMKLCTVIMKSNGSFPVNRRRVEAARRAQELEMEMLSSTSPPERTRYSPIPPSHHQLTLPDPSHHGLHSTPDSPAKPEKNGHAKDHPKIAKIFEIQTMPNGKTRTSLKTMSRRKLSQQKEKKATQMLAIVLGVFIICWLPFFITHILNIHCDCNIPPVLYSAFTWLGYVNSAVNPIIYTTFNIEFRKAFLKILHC

Assay [18] has the same target. In words: Dopamine D2 receptor (DRD2) small molecule antagonists, cell-based qHTS assay (AID 1963595; active = well fitted inhibition curve with a large enough effect in the signal ratio in the repeat runs, with a control signal flat; the % refers to the signal ratio). An outline of the steps: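 Cells were plated and grown for 24 h at 37 °C. Ro20-1724 (0.1 mM final) went in first, then compound for 10 min. NKH477 (200 nM) with quinpirole (12 nM) followed for 30 min at RT, then HTRF detection reagents for 1 h.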
A short description of assay [19]: cAMP Responsive Elements (CRE) small molecule agonists, cell-based qHTS assay (AID 1963590). The method in brief: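 HEK 293T cells stably bearing CRE-bla were plated at 2,000 cells per well and rested 18 h. Compounds, positive controls or DMSO were added for 3 h at 37 C. LiveBLAzer B/G substrate was then loaded for 2 h at room temperature.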
Assay [20] concerns the target Beta-2 adrenergic receptor (Homo sapiens) (UniProt P07550). In words: Adrenergic beta2 receptor (ADRB2) small molecule agonists, cell-based qHTS assay (AID 1963593).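 Also: CHO cells stably overexpressing human ADRB2.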 An outline of the steps: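 CHO cells stably over-expressing ADRB2 were plated overnight at 37C, then dosed with compounds plus a stimulation mix containing 100uM IBMX and 25uM Ro-20-1724 for 0.5hr at room temperature. cAMP was measured by HTRF competition, 1hr.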

Values joined by “and” are separate entries in the source; they are usually repeats but may differ in a detail not shown here. Identical values can stand only once. Inconclusive results are not listed. The source holds several records for some structures; these can differ, active in one and inactive in another. Active and inactive are the calls of the source. Unless noted, calls follow the shape of the full dose curve.

Gonadotropin-releasing hormone receptor (Homo sapiens), sequence (P30968 whole entry, looked up): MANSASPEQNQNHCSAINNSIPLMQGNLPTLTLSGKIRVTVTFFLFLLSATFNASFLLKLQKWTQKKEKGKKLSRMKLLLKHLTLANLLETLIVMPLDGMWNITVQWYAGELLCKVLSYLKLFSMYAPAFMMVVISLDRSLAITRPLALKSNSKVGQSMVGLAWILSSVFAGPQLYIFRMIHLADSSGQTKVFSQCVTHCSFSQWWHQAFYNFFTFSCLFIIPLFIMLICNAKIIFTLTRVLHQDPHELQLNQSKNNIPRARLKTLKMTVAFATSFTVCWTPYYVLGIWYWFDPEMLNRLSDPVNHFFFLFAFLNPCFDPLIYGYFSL
Beta-2 adrenergic receptor (Homo sapiens), sequence (P07550 whole entry, looked up): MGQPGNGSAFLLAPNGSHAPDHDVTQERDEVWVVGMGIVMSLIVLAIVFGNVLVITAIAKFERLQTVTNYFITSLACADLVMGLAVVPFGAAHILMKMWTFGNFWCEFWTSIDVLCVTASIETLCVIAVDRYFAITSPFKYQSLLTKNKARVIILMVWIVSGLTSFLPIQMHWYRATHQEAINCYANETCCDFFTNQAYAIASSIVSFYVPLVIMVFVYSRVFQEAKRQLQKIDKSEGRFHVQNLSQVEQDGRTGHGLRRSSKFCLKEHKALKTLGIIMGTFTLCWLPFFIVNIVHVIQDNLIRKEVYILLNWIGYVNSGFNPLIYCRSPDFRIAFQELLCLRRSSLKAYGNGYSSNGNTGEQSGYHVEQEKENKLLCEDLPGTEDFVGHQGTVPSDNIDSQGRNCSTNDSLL
5-hydroxytryptamine receptor 2A (Homo sapiens), sequence (P28223 whole entry, looked up): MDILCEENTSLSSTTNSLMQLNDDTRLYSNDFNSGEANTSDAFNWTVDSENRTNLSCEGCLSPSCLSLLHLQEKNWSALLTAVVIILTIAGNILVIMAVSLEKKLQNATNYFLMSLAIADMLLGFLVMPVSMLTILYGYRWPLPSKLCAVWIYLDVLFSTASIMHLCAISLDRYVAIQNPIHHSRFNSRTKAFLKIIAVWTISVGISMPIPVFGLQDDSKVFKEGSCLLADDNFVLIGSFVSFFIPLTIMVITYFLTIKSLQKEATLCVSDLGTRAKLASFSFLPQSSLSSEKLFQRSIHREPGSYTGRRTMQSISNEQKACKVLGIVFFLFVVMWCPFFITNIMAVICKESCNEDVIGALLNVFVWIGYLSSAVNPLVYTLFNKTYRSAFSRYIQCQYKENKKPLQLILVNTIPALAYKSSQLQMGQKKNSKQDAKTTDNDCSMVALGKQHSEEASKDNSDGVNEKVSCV
KiSS-1 receptor (Homo sapiens), sequence (Q969F8 whole entry, looked up): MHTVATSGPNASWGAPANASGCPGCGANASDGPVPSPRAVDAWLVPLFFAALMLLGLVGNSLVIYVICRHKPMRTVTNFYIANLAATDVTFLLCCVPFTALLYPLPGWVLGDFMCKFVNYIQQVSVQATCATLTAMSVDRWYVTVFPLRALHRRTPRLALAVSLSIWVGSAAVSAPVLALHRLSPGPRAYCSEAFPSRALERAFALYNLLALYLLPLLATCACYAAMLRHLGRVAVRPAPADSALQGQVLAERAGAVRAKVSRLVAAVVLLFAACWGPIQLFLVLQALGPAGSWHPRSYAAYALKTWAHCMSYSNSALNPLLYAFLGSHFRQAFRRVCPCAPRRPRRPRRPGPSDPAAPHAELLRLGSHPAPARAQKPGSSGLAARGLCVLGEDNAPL
Muscarinic acetylcholine receptor M1 (Homo sapiens), sequence (P11229 whole entry, looked up): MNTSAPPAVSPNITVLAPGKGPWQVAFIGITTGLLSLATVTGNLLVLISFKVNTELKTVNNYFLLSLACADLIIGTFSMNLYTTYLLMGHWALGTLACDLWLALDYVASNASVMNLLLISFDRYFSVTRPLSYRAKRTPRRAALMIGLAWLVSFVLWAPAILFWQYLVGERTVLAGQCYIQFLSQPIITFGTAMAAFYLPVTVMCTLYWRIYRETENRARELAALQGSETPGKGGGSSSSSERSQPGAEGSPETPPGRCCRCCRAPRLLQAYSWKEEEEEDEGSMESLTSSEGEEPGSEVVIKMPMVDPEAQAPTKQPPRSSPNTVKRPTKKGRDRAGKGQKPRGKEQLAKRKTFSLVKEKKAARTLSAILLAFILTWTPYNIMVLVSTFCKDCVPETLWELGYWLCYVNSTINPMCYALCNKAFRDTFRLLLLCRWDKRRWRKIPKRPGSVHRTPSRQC

As to `C/C(=C\c1ccccc1)[N+](=O)[O-]`, the Potency in [1] is 15.4 µM (active); in [8] it was 36.3 µM (active). The Potency entry in assay [2], in [3], in [4], in assay [5], in assay [6] and in assay [7] was “inactive” each time. For the same compound, the Potency entry in assay [9], in [10], in assay [11], in assay [12], in assay [13] and in assay [14] was “inactive” in each case. For the same compound, the Potency result in [15], in assay [16], in assay [17] and in assay [18] was “inactive” throughout.
As for `Nc1ccc([N+](=O)[O-])cc1Cl`, the Potency result in assay [1], in assay [2], in [3], in [4], in [5] and in assay [6] was “inactive” in each case. Further, the Potency result in [7], in assay [8], in assay [9], in [10], in assay [11] and in assay [12] was “inactive” throughout. The Potency result in assay [13], in assay [14], in assay [19], in assay [15], in [20] and in assay [17] was “inactive” in each case. In addition, in assay [18], the Potency entry was “inactive”.
As for `N#CC(C#N)=C(C#N)C#N`, the Potency result in [1], in assay [2], in [3], in assay [4], in assay [5] and in assay [6] was “inactive” each time. The Potency result in assay [7], in assay [8], in [9], in assay [10], in [11] and in [12] was “inactive” throughout. Further, the Potency result in assay [13], in [14], in assay [19], in [15] and in assay [16] was “inactive” in each case.
Take `Clc1ccc(Oc2ccccc2)cc1`: the Potency entry in [1], in [2], in assay [3], in [4], in [5] and in assay [6] was “inactive” throughout. Also, the Potency result in assay [7], in assay [9], in assay [10], in assay [12], in assay [13] and in assay [14] was “inactive” each time. Also, the Potency result in assay [19], in assay [15], in assay [16], in [20], in assay [17] and in assay [18] was “inactive” each time.
As for `[O-][Br+2]([O-])O`, the Potency entry in assay [1], in assay [2], in assay [3], in [4], in assay [5] and in [6] was “inactive” each time. The Potency result in [7], in assay [8], in [9], in assay [10], in assay [11] and in assay [12] was “inactive” each time. Besides, the Potency result in assay [13], in assay [14], in [19], in [15], in [16] and in [17] was “inactive” each time.
Regarding `CCC(C)(c1ccc(O)cc1)c1ccc(O)cc1`, the Potency entry in assay [1], in assay [2], in assay [3], in assay [4], in [5] and in assay [6] was “inactive” in each case. The Potency result in assay [7], in [8], in [9], in assay [11], in assay [12] and in assay [13] was “inactive” in each case. The Potency result in assay [19], in assay [15], in [16], in [17] and in [18] was “inactive” throughout.
With `C[C@]12C/C(=C/O)C(=O)C[C@@H]1CC[C@@H]1[C@@H]2CC[C@@]2(C)[C@H]1CC[C@]2(C)O`, the Potency in [1] is 27.6 µM (active) and 6.68 µM (active); in [7], 36.7 µM (active) and inactive; in assay [9], 36.7 µM (active). Besides, the Potency result in [2], in assay [3], in assay [4], in assay [5], in assay [6] and in [8] was “inactive” throughout. Also, the Potency result in [16] and in assay [18] was “inactive” throughout.
